The other results are listed elsewhere or left out. How many sequences the whole screen found active is unknown.
Target: furin, P09958
Test: furin cleavage Z-score vs untreated control; higher = more cleavage, active = 3.5 or more, inactive = 1 or less, 8 variable residues between constant flanks
Outline: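 Furin cleavage was scored on 8-mer peptides joined to a cDNA oligonucleotide and bound to magnetic beads at the N-terminus. Digestion with purified furin (1:10 enzyme:substrate, 0.01 ml, 50 mM HEPES pH 7.5, CaCl2, NaCl) lasted 7.5, 15 or 30 min. Freed DNA was tagged with adapters by PCR, sequenced and counted; the cleavage Z-score is the lowess-adjusted log count versus furin-free reactions, scaled by median absolute deviation.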

furin, P09958, sequence (P09958 whole entry): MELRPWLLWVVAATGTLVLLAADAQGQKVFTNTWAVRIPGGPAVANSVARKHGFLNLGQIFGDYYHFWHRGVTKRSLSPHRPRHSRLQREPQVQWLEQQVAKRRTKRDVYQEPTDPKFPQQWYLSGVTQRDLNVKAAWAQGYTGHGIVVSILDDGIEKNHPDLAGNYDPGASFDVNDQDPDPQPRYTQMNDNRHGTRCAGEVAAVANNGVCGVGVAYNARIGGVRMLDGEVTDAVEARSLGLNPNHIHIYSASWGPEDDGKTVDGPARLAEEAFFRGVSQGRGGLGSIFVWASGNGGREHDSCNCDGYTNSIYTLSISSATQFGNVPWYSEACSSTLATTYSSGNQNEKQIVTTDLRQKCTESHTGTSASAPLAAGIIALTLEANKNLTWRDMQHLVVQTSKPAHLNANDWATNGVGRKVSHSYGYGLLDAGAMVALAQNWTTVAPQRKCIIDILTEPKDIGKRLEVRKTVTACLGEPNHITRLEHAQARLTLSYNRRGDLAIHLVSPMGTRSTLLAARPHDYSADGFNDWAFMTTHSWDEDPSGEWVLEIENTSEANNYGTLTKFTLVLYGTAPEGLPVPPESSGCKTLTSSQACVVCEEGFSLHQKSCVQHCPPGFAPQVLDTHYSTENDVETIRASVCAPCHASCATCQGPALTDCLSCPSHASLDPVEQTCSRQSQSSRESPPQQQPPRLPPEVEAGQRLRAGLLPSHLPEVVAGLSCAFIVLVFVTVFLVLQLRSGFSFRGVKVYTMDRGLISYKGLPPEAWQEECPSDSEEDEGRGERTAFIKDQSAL

Sequence | furin cleavage Z-score (7.5 min) | furin cleavage Z-score (15 min) | furin cleavage Z-score (30 min)
CAIYGACYSIAGNASASA [HC1594] | 0.0718 (inactive) | 0.563 (inactive) | -0.201 (inactive)
CARGLLGCIIAGNASASA [HC679] | -0.71 (inactive) | -0.595 (inactive) | -1.08 (inactive)
CAVHSRASRDAGNASASA [FS-205] | 6.86 (active) | 6.96 (active) | 4.81 (active)
CARLARASRDAGNASASA [FS-1606] | 6.41 (active) | 5.81 (active) | 5.23 (active)
CAEVPCHNPSAGNASASA [HC2381] | -0.125 (inactive) | 0.398 (inactive) | -1.22 (inactive)
CASGYRGRRSAGNASASA [FS-1279] | 10.4 (active) | 9.6 (active) | 8.02 (active)
CALPEAGRRSAGNASASA [FS-1462] | -0.222 (inactive) | -0.673 (inactive) | -1.48 (inactive)
CAYLNRGRRSAGNASASA [FS-1504] | 8.94 (active) | 11.8 (active) | 8.66 (active)
CASLARGRRSAGNASASA [FS-295] | 9.48 (active) | 9.53 (active) | 7.6 (active)
CASPARLARRAGNASASA [FS-869] | 0.549 (inactive) | 3.9 (active) | 4.41 (active)
CAIPRRHTRSAGNASASA [FS-1015] | 4.95 (active) | 4.88 (active) | 4.46 (active)
CALVSRVTRSAGNASASA [FS-363] | 13 (active) | 12.8 (active) | 10.3 (active)
CAYYHRHTRSAGNASASA [FS-577] | 0.662 (inactive) | 0.71 (inactive) | 1.07
CASPERHTRSAGNASASA [FS-1414] | 9.58 (active) | 9.61 (active) | 8.51 (active)
